Most compounds without a hit are left out; they make up all but 4.7% or so of the library.
HSF1 inh = HSF1 inhibition | activity change, negative = inhibition, % at 7.5 µM (by protocol) | 300,000 compounds, 0.77% hits | NIH3T3-HGL HSE-luciferase, MG132-induced, luminescence 8 h; stronger effect = lower value;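 active = more than half of replicate wells show activity change below -50%, luminescence cut by over half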;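 also: luciferase reports HSF-1 transcriptional activity via heat shock element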
HSP90 inh = HSP90 refolding inhibition in rabbit reticulocyte lysate. luciferase refolding luminescence, 3 h. inhibition, % at 5.6 µM. 290,000 compounds, 0.91% hits. AID 1789;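 active = inhibition above the screen-wide mean plus 3 SD, computed separately per campaign, cut at about 16% in these data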;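 also: inhibitors lower the luminescence because luciferase stays unfolded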
EBV LMP1 NFkB = inhibitors of Epstein-Barr LMP1-induced NF-kappaB reporter; AID 504558; LMP1-induced NF-kappaB luciferase reporter cells, luminescence; inhibition, % at 12.5 µM; 350,000 compounds, 0.69% hits; in the data active = inhibition above about 41%
HSF1 activator = increases HSF-1 driven luciferase reporter signal | 300,000 compounds, 1.7% hits | NIH3T3-HGL HSF-1 luciferase reporter, MG132, 8 h; 100% = twice DMSO control signal | activation, % at 9 µM | AID 504408;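 active = mean replicate activation of at least 50% with a set share of replicates each reaching 50%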
TWEAK Fn14 block = blocks TWEAK-Fn14 interaction in a reporter cell assay; TWEAK-stimulated Fn14 reporter cells, luciferase luminescence, 8 h; inhibition, % at 10 µM; 360,000 compounds, 2% hits; AID 1159606; in the data active = inhibition above about 50%
TROY signal inh = blocks TROY-dependent signaling in reporter cells | 360,000 compounds, 0.98% hits | inhibition, % at 10 µM | AID 1347056 | Q293 LMP1-TROYcd NF-kB luciferase reporter, 4 h;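 active = compounds whose plate-normalised and pattern-corrected inhibition of the luciferase reporter signal at the single screening dose is 50% or more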
Hits are given with their value; i = inactive; ? = inconclusive; nt = no result given.

SMILES	HSF1 inh	HSP90 inh	EBV LMP1 NFkB	HSF1 activator	TWEAK Fn14 block	TROY signal inh
O=C(Nc1nnc(-c2ccccc2)o1)NC1CCCCC1	i	i	68	i	i	i
COc1cccc(/C=C/c2ccc3cccc(O)c3n2)c1OC	i	i	i	i	82	i
COc1cc(OC)cc(C(=O)Nn2c(C)nc3ccccc3c2=O)c1	i	i	i	i	i	i
Cc1cc2ncn(CCOc3ccccc3C#N)c2cc1C	i	i	i	i	55	nt
CCOc1ccc(NC(=O)c2cccnc2C(=O)O)cc1	-66	i	i	i	i	i
COc1ccccc1-c1c(C#N)c(N)nc2c1CCc1ccccc1-2	i	i	i	59.7	72.9	54.3
Cc1[nH]c2ccccc2c1C(=O)CCl	i	i	i	i	58	i
CSc1ncnc2c1ncn2CCCN1CCN(Cc2cccc3ccccc23)CC1	nt	nt	i	nt	i	i
CC(=O)N1CC2(CC(c3ccc(Cl)cc3Cl)=NO2)CN1c1cccc(Cl)c1 (stereo not given)	nt	nt	i	nt	i	i
O=C(NCc1ccncc1)c1ccc(Cl)c(S(=O)(=O)N2CCOCC2)c1	-76	i	i	i	i	i
COc1cc(OC)nc(-n2ncc(Br)c(Br)c2=O)n1	nt	i	64.6	nt	103.2	62.6
CSc1nc(N)nc2c1ncn2CC(=O)NCc1ccccc1	nt	nt	87.5	nt	i	i
CCC(C)N=CC1=C(O)CC(c2ccccc2)CC1=O (stereo not given)	i	i	i	i	i	i
CCCCNC(=O)c1cc2c(=O)n(CC)c3ccccc3c2s1	i	i	i	i	i	i
COc1ccc(N(C(=O)c2ccco2)S(=O)(=O)c2cc(Cl)c(Cl)cc2Cl)cc1	i	i	i	i	i	54
COc1ccc(C(NC(C)=O)c2cc(Cl)c3cccnc3c2O)cc1 (stereo not given)	i	i	42	i	i	i
c1ccc(SCc2nc(-c3ccncc3)no2)cc1	i	i	i	72.6	i	i
CN(c1ccccc1)S(=O)(=O)c1ccc(NC(=O)c2ccccc2)cc1	i	i	i	i	i	i
CCN1C/C(=C/c2cccc([N+](=O)[O-])c2)C(=O)/C(=C/c2cccc([N+](=O)[O-])c2)C1	nt	i	97.4	nt	95.4	i
CC(=O)c1cccc(NC(=O)N2CCCC2C(=O)Nc2cccc(C)c2)c1 (stereo not given)	i	i	i	i	65.8	i
CCOC(=O)/C(=C\c1ccccc1)C(=O)c1cc(C(C)=O)c(Nc2ccccc2)s1	i	i	52.9	i	70.1	i
CCc1nn(C(CC)C(=O)NCc2cccc(OC)c2OC)c(=O)c2cc3occc3n12 (stereo not given)	i	i	i	66.8	i	i
Cc1ccc(NC(=O)C2(C)CCN2C(=O)Cc2ccc(C(C)C)cc2)cc1 (stereo not given)	nt	nt	nt	nt	i	i
COc1ccc([C@H]2C[C@H](n3cc(COC(=O)c4ccccc4)nn3)[C@@H](O)CN2C(=O)c2cccs2)cc1	nt	nt	i	nt	i	i
Cc1nc2ccc(NC(=O)c3cccc(S(=O)(=O)N(C)c4ccccc4)c3)cc2s1	i	i	i	i	71.7	60.4
SMILES	HSF1 inh	HSP90 inh	EBV LMP1 NFkB	HSF1 activator	TWEAK Fn14 block	TROY signal inh
O=C(NCCNc1ccc(Cl)cc1[N+](=O)[O-])c1ccccc1F	i	i	i	51	i	i
COc1cccc(-n2c(N)c(-c3nc4ccccc4[nH]3)sc2=S)c1	-55.1	i	i	i	i	i
COc1cccc(C(C)(O)c2nc(-c3cccc(C(C)C)c3)cs2)c1 (stereo not given)	nt	nt	nt	nt	i	i
CC1(C(=O)NS(=O)(=O)c2cccc(OC(F)F)c2)CCN1C(=O)c1ccccc1CCc1ccccc1 (stereo not given)	nt	nt	nt	nt	i	i
Cc1c(CN(C)C)c2c(n1Cc1ccccc1)C(=O)c1ccccc1-2	i	i	i	i	62	i
COc1ccc(N2CCN(CCNC(=O)CCCn3c(=O)[nH]c4cc(Cl)ccc4c3=O)CC2)cc1	i	i	81	i	i	i
COc1ccc(CN2C(=O)CCC2(C)c2nnnn2-c2ccc3c(c2)OCCO3)cc1OC (stereo not given)	nt	nt	nt	nt	i	i
CCc1cccc(NC(=S)Nc2cccc3ccccc23)c1	i	i	i	i	i	52.2
O=C(CSCc1cccc(CSCC(=O)Nc2ccc3ccccc3c2)n1)Nc1ccc2ccccc2c1	i	i	i	i	67	i
Cc1cn([C@H]2C[C@H](O)[C@@H](/C=C/C(=O)NCCc3ccc(S(N)(=O)=O)cc3)O2)c(=O)[nH]c1=O	nt	nt	nt	nt	i	i
NS(=O)(=O)c1ccc(N2N=C(c3ccccc3)CC2c2ccccc2Br)cc1 (stereo not given)	nt	nt	i	nt	i	i
CCOC(=O)c1[nH]cnc1N=Nc1c(O)ccc2ccccc12	i	i	46.7	i	i	i
O=C(NCc1cccs1)c1ccccc1[N+](=O)[O-]	-69.6	i	i	i	i	i
O=C(COC(=O)c1ccc(S(=O)(=O)NCc2ccco2)cc1)Nc1ccc(Cl)cn1	i	i	59	i	i	i
COc1ccc(NC(=O)C2Cc3c(-c4cccc(F)c4)ccnc3O2)cn1 (stereo not given)	nt	nt	nt	nt	i	i
Cc1cc(C(=O)COc2cccnc2[N+](=O)[O-])c(C)n1-c1ccccc1F	i	i	?	i	i	i
O=c1c(Cl)c(Cl)cnn1Cc1ccc(F)cc1	i	i	i	i	81	i
CCn1c(=O)c2cc(C(=O)NCc3cccs3)sc2c2ccccc21	nt	i	52	nt	i	i
O=C(CC(=O)c1ccccc1[N+](=O)[O-])c1ccccc1	-69.8	nt	nt	i	nt	nt
CCOC(=O)C1CCN(c2c(Nc3ccc4c(c3)OCCO4)c(=O)c2=O)CC1	-54	i	i	i	81	63
O=C1C=CC(=Nc2ccc3c(c2)Cc2ccccc2-3)O1	nt	nt	i	nt	i	64.9
COc1cc(/C=N/Nc2nc(C)nc3c2cnn3-c2ccccc2)ccc1O	nt	i	i	nt	64.0	i
Cc1ccc(/C=N\NC(=O)Cc2noc3ccccc23)cc1	-86.8	i	i	i	i	i
CCC(CC)C(=O)Nc1cccc(C(=O)Nc2ccc(S(=O)(=O)Nc3ccc(C)cc3)cc2)c1	i	i	i	i	i	53.7
Cc1cc(C)c2cc(C#N)c(NCCCNC(=O)c3cccnc3)nc2c1	nt	nt	i	nt	i	i
CC(C)(C)OC(=O)N1CCN(C(c2ccnc3ccccc23)c2nnnn2-c2ccc3c(c2)OCCO3)CC1 (stereo not given)	nt	nt	nt	nt	i	i
CCOc1ccc(-c2ccc(SCC(=O)Nc3nnc(CC)s3)nn2)cc1	nt	i	i	nt	i	i
C=CCN1C(=O)N(c2ccc(F)cc2)C(=O)C1CC(=O)Nc1ccc(Cl)cc1 (stereo not given)	i	i	i	i	80.2	i
Cc1ccc2nc(N/N=C\c3ccc([N+](=O)[O-])o3)nc(-c3ccccc3)c2c1	i	i	i	i	67	i
Nc1ncnc2c1ncn2[C@@H]1O[C@H](C(=O)NCCCN2CCCC2=O)[C@@H](O)[C@H]1O	nt	nt	nt	nt	i	i

Screening results: PubChem, several laboratories
